This note sets out measurements from PubChem BioAssay AID652104 (National Center for Advancing Translational Sciences (NCATS), 2013).

Several values for one entry are separate records, joined by “and”; a condition that tells them apart may be missing. Equal entries are not always repeated. Among all 410,000 compounds or so, about 7,200 (1.8%) were called active. A call without a number means that no potency is given here. Inconclusive results (about 7%) are left out. The call rests on the fitted dose curve; in most records, active means well fitted activation curve with a large enough effect; inconclusive means small, poorly fitted or top-dose-only effect, or another doubt; inactive means no such curve, though single readings can be large or run the other way. Only a selection was taken, and actives are over-represented in it overall. More than one record can exist for a structure, and the calls need not agree.
Potency means the concentration at half of the fitted maximal effect.

The nature of the assay: qHTS of TDP-43 Inhibitors. Further: nearly all actives have a fitted effect of over 50% in size. Particulars: TDP-43 expressing yeast growth rescue, BacTiter-Glo, 24 h; series mostly up to 46.1 µM. In outline: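 Yeast expressing TDP-43 (pregrown in raffinose, seeded at OD600=0.02 in galactose medium) exposed to compounds 24 hr at 30 deg C. Growth read by BacTiter-Glo luminescence; rescue of toxicity appears as increased signal.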
As to `CN(Cc1ccccc1)c1ccc(-c2nc(-c3ccccc3)no2)cc1[N+](=O)[O-]`, the Potency result was “inactive”.

`O=C(Nc1nnc(S(=O)(=O)N2CCCc3ccccc32)s1)c1cccc(F)c1`: the Potency result was “inactive”.

On to `O=C(CN1C(=O)COc2ccc(S(=O)(=O)N3CCCCCC3)cc21)N1CCN(c2cccc(C(F)(F)F)c2)CC1`, for which the Potency result was “inactive”.

Consider `COc1nc(N=C(N)N)nc2c(C)cccc12`, for which the Potency result was “inactive”.

For the compound `COc1ccc(-n2nnnc2CNC(=O)c2ccc3ccccc3c2)cc1`, the Potency is 20 µM (active).

In the case of `COc1ccc(CCN2C(=O)N(c3cccc(OC)c3)C(=O)C2CC(=O)Nc2ccccc2)cc1` (configuration not stated), the Potency result was “inactive”.

Regarding `O=C(Nc1ccc2c(c1)OCCO2)C1CCCC1`, the Potency entry is “inactive”.

Regarding `O=C(Nc1ccc2nc(SCC(=O)N3CCc4ccccc43)sc2c1)c1ccccc1F`, the Potency result is “inactive”.

As for `Cc1ccc(-n2c(=O)c3cccnc3n2CC(=O)NCc2ccc(F)cc2)cc1C`, the Potency is 12.6 µM (active).

Take `COc1cccc(CNC(=O)Cn2ncn3c(cc4ccccc43)c2=O)c1`: the Potency result was “inactive”.

On to `NS(=O)(=O)c1ccc2nc(NC(=O)COc3ccccc3)sc2c1`, for which the growth rescue (activation) is 24% [at 9.22 µM] (inactive).

As for `Cc1ccc(CN2CCC(CNC(=O)c3cnn(-c4ccccc4Cl)c3C3CCN(C(=O)OC(C)(C)C)CC3)CC2)cc1`, the Potency entry is “inactive”.

As for `O=C1CC(c2cccc(Br)c2)C2=C(CCCC2=O)N1` (configuration not stated), the Potency entry was “inactive”.

For the compound `CCOC(=O)c1ccc(NC(=O)CCS(=O)(=O)c2ccc(C)cc2)cc1`, the Potency result was “inactive”.

For the compound `CCOC(=O)c1cc2c(=O)n3ccccc3nc2n(CC2CCCO2)c1=NC(=O)c1ccccc1Br` (configuration not stated), the Potency result was “inactive”.

For the compound `CC(c1ccco1)N(C(=O)Nc1ccccc1)C1CCCCC1` (configuration not stated), the Potency result is “inactive”.

Consider `COc1ccccc1CN1CCC(CNC(=O)c2cnn(-c3cccc(Cl)c3)c2C2CCN(C(=O)OC(C)(C)C)CC2)CC1`, for which the Potency entry is “inactive”.

Consider `CCS(=O)(=O)N1CCc2cc(C(=O)N3CCN(c4ccccc4OC)CC3)ccc21`, for which the Potency result was “inactive”.

On to `O=C(COC(=O)c1ccc(Cl)nc1)NCc1cccs1`, for which the Potency result is “inactive”.

For `COc1cc(OC)c(N(C)C(=O)c2cc3c(=O)oc4ccccc4c3s2)cc1Cl`, the Potency entry is “inactive”.

Consider `C[C@H]1NS(=O)(=O)c2cc(Cl)ccc2O[C@@H]1c1ccccc1`, for which the Potency result is “inactive”.

Regarding `Cc1cccc(N2CCN(C(=O)CCn3c(=O)c4cccn4c4cccnc43)CC2C)c1` (configuration not stated), the Potency result was “inactive”.

Consider `Cc1ccc(-n2ncc3c(=O)n(Cc4cccc(C(F)(F)F)c4)cnc32)cc1C`, for which the Potency entry is “inactive”.

On to `Cc1cccc(N2CCN(S(=O)(=O)c3ccc4[nH]c5c(c4c3)CCCCC5)CC2)c1C`, for which the Potency result was “inactive”.

For `Cc1ccccc1C(CC(=O)c1cccs1)C(C#N)C#N` (configuration not stated), the Potency was 17.8 µM (active).

On to `COc1ccc(-n2c(SC)nc3sc4c(c3c2=O)CCN(C(C)=O)C4)cc1`, for which the Potency entry was “inactive”.

In the case of `Cc1nc(SCC(=O)Nc2ccc(C(=O)O)cc2)n[nH]1`, the Potency entry is “inactive”.

Regarding `COC(=O)c1ccc(NC(=O)C23CC4CC(C2)CC(n2cnc(Cl)n2)(C4)C3)cc1`, the Potency is 25.1 µM (active).

For the compound `O=C(c1ccc2c(c1)N(Cc1ccccc1F)C(=O)c1ccccc1S2(=O)=O)N1CCOCC1`, the Potency entry was “inactive”.

Consider `CCCN(CCC)S(=O)(=O)c1ccc(C(=O)Nc2sc3c(c2C(=O)OC)CCN(CC)C3)cc1`, for which the Potency entry is “inactive”.

As for `CC(C)(C)OC(=O)N1CCC(c2c(C(=O)N3CCN(c4cccc(Cl)c4)CC3)cnn2-c2cccc(Cl)c2)CC1`, the Potency entry was “inactive”.

For `CCOc1ccc(CNC(=O)c2cc(-c3ccc(Cl)s3)nc3ccccc23)cc1`, the Potency result was “inactive”.

On to `O=C(NCCc1ccccc1)c1ccc2c(c1)N(Cc1ccc(F)cc1)C(=O)c1ccccc1S2(=O)=O`, for which the Potency result was “inactive”.

For `O=C(COC(=O)c1ccccc1Br)Nc1nnc(-c2ccccc2)o1`, the Potency was 22.4 µM (active).

In the case of `COc1ccc(-n2c(=O)c3ccccc3n(Cc3ccccc3Cl)c2=O)cc1`, the Potency entry was “inactive”.

In the case of `CCCCOc1ccc(NC(=O)CSCC(=O)OCC)cc1`, the Potency was 12.6 µM (active).

As for `OC(COCC1COc2ccccc2O1)CN1CCN(c2ccc(F)cc2)CC1` (configuration not stated), the Potency entry was “inactive”.

With `CCC(=O)N1CCc2cc(S(=O)(=O)NC(CC(C)C)C(=O)NCCc3cccc(C)c3)ccc21` (configuration not stated), the Potency entry was “inactive”.

Consider `COc1ccc(N)cc1NC(=O)CN1CCOCC1`, for which the Potency entry is “inactive”.

Take `Cc1cccc(CNS(=O)(=O)c2ccc(-c3cnc(C4CC4)o3)cc2)c1`: the Potency result is “inactive and 12.6 µM (active)”.

Regarding `CC(=O)C1=C(C)NC(=O)NC1c1ccc2c(c1)OCO2` (configuration not stated), the Potency result was “inactive”.

In the case of `Cc1ccc(COc2ccc(C(=O)NN)cc2)cc1`, the Potency was 15.8 µM (active).

Turning to `O=C(CC1Oc2ccccc2NC1=O)NCc1ccc(F)cc1` (configuration not stated), the Potency result is “inactive”.

For the compound `CCOC(=O)c1cc(NC(=O)c2ccc(F)cc2)c(=O)n2c1oc1ccccc12`, the Potency entry is “inactive”.

Turning to `CC(C)Oc1ccc(CNC(=O)C2CCN(c3nc4ccccc4n(C)c3=O)CC2)cc1`, the Potency result is “inactive”.

`O=C(COC(=O)c1cccc(Cl)c1Cl)NC1CCCCCC1`: the Potency result is “inactive”.

`Cc1ccc(C(=O)Nc2c(C(=O)NC(C)(C)C)oc3ccccc23)cc1`: the Potency entry is “inactive”.

With `O=C(CSc1nc2ccccc2o1)N1CCN(c2ccc(Cl)cc2)CC1`, the Potency entry was “inactive”.

Regarding `Cc1cccc(-n2c(C)cc(/C=N/NC(N)=S)c2C)c1`, the Potency is 35.5 µM (active).

Regarding `CCCCCNC(=O)C(c1ccc(OC)cc1)n1c(=O)c(-c2ccccc2)nc2ccccc21` (configuration not stated), the Potency entry is “inactive”.

With `COc1ccccc1CC(=O)Nc1ccc([N+](=O)[O-])cc1OC`, the Potency was 11.2 µM (active).

For `Cc1ccc(NC(=O)Cc2ccc(NC(=O)N3CCCCc4ccccc43)cc2)cc1`, the Potency result was “inactive”.

On to `COc1ccc(-c2csc(Nc3ccccn3)n2)cc1`, for which the Potency was 3.55 µM (active).

On to `Cc1cccc(CC(=O)Nc2cccc(-c3cn4cccnc4n3)c2)c1`, for which the Potency result was “inactive”.

Take `Cc1ccc(-c2noc(-c3nnn(-c4cccc(C(F)(F)F)c4)c3N)n2)cc1`: the Potency result was “inactive”.

Regarding `Cc1cc([N+](=O)[O-])c(NC2CCCCC2)c([N+](=O)[O-])c1`, the Potency is 35.5 µM (active).

Consider `COc1cccc(CNC(=O)c2ccc3c(Cl)c4c(nc3c2)CCCC4)c1`, for which the Potency is 15.8 µM (active).

On to `CCc1cc2c(cc3c(=O)n(CC(=O)N4CCN(c5cc(Cl)ccc5C)CC4)ncn32)s1`, for which the Potency result was “inactive”.

On to `CCCCC/C=C/C1=CC(=O)C[C@H](c2ccc(Cl)cc2)C1`, for which the Potency entry was “inactive”.

`CC1=C(C(=O)Nc2ccccc2Cl)C(c2cccs2)n2ncnc2N1` (configuration not stated): the Potency result was “inactive”.

For the compound `COc1cc(NC(=O)CSc2ccc(-c3cccnc3)nn2)cc(OC)c1`, the Potency result is “inactive”.

`CC(C)Oc1cc(F)ccc1-c1cc(C(=O)Nc2ccc(F)cc2)[nH]n1`: the Potency result was “inactive”.

As for `COc1ccc(-c2noc(-c3ccc(N4CCN(c5ccccc5)CC4)c([N+](=O)[O-])c3)n2)cc1OC`, the Potency entry is “inactive”.

Turning to `CS(=O)(=O)N(CC(=O)Nc1ccc(Cl)c(Cl)c1)C1CCCCC1`, the Potency was 15.8 µM (active).

As for `COc1ccc2c(c1)c1ncn(Cc3ccccn3)c(=O)c1n2C`, the Potency entry is “inactive”.

Turning to `COC(=O)c1sc(N)c(C(=O)OC)c1COC(=O)CNS(=O)(=O)c1ccc(C)cc1`, the Potency result was “inactive”.

Turning to `O=C(NCc1ccc2c(c1)CCN2C(=O)c1ccccc1)Nc1cc(F)ccc1F`, the Potency result is “inactive”.

Turning to `O=C(Nc1ccc2nc(SCC(=O)N3CCCc4ccccc43)sc2c1)c1ccc(Cl)cc1`, the Potency entry was “inactive”.

For the compound `CC(C)(C)c1ccc(C(=O)Nc2ccc3c(c2)CCCN3C(=O)c2cccs2)cc1`, the growth rescue (activation) is 18.3% [at 9.22 µM] (inactive).

As for `COc1ccc(Nc2ncc(C(=O)N3CCN(c4ccccc4OC)CC3)c3ccccc23)cc1`, the Potency entry is “inactive”.

On to `CCOC(=O)/C(=C\c1ccc([N+](=O)[O-])cc1)C(=O)c1cc(C(C)=O)c(Nc2ccccc2)s1`, for which the Potency entry is “inactive”.

As for `Cc1cccc(CSc2nc3ccncc3n2Cc2ccc(C(=O)O)cc2)c1`, the Potency entry is “inactive”.

For `COc1ccc(CN2CN(C(C)C)CSC2=S)cc1`, the Potency result was “inactive”.

For `O=S1(=O)CC(N2CCC(Cc3ccccc3)CC2)CN1Cc1ccccc1` (configuration not stated), the Potency entry is “inactive”.

In the case of `CNc1ccc(-c2nc(-c3ccccc3C)no2)cc1[N+](=O)[O-]`, the Potency entry was “inactive”.

As for `CNC(=O)c1ccsc1NC(=O)c1ccc(S(=O)(=O)N2CCc3ccccc32)cc1`, the Potency result is “inactive”.

`Cc1nnc(SCc2cc(=O)c3cc(F)ccc3[nH]2)n1C`: the Potency result is “inactive”.

Consider `CCOc1ccc(C(=O)NCC(=O)N2CCN(c3ccc(C(F)(F)F)cn3)CC2)cc1`, for which the Potency result is “inactive”.

Take `Cc1ccc(-c2ccc(CCC(=O)O)n2-c2ccc(C(N)=O)cc2)cc1`: the Potency entry was “inactive”.

As for `CCOc1ccc(-n2nc3ccc(NC(=O)c4ccc(OC)c(Cl)c4)cc3n2)cc1`, the Potency result is “inactive”.

With `COc1ccc(NS(=O)(=O)c2cc3c4c(c2)CC(=O)N4CCC3)cc1Cl`, the Potency result was “inactive”.

As to `Clc1cccc(-n2ncc3c(NCCc4ccccc4)ncnc32)c1`, the Potency entry was “inactive”.

As for `O=C(O)c1c(CNCc2cccc(F)c2)c2ccccc2n1Cc1ccccc1`, the Potency entry is “inactive”.

As for `CCOC(=O)CN1C(=O)C(O)(CC(=O)c2ccccn2)c2ccccc21` (configuration not stated), the Potency entry is “inactive”.

For the compound `O=C1Nc2ccc([N+](=O)[O-])cc2C1=Nc1cccc(CO)c1`, the Potency result was “inactive”.

Regarding `CCc1nnc(SCc2c(F)cccc2Cl)c2cc3sccc3n12`, the Potency result is “inactive”.

For the compound `CCOc1ccc(CNC(=O)c2cc(=O)[nH]c3ccc(S(=O)(=O)N4CCCCC4)cc23)cc1`, the Potency entry is “inactive”.

As for `CCc1noc(C)c1C(=O)OCC(=O)c1ccc(NC(=O)CC(C)C)cc1`, the Potency entry is “inactive”.

Take `CCC(=O)N1CCc2cc(Br)cc(S(=O)(=O)NCc3ccc(Cl)cc3)c21`: the Potency entry is “inactive”.

As for `COc1ccc(C2CC(=O)C=C(NCC3CCCO3)C2)cc1` (configuration not stated), the Potency entry was “inactive”.

Turning to `S=C(NCC1CCCO1)N1CCN(c2ccc(Cl)c(Cl)c2)CC1` (configuration not stated), the Potency was 22.4 µM (active).

As to `Cc1ccc(NC(=O)C(=O)NCC(c2cccnc2)N2CCOCC2)cc1` (configuration not stated), the Potency result is “inactive”.

As to `Cc1ccc(NC(=O)CSc2nnc3[nH]c(=O)cc(C)n23)cc1Cl`, the Potency result is “inactive”.

Turning to `CC(=O)Nc1ccc(-c2ccnc3c2CC(C(=O)NC(C)C)O3)cc1` (configuration not stated), the Potency entry was “inactive”.

Consider `CCOc1ccc(N(Cc2ccccc2)C(=O)c2nc(S(C)(=O)=O)ncc2Cl)cc1`, for which the Potency was 17.8 µM (active).

`Cc1nnc(N2CCC(C(=O)Nc3ccc(F)cc3)CC2)c2nn(-c3ccc(Cl)cc3)c(C)c12`: the Potency result was “inactive”.

With `CCN(CCCNC(=O)Cn1ncc2c3ccccc3n(C)c2c1=O)Cc1ccccc1`, the Potency entry was “inactive”.
